PubChem BioAssay AID1224855 (National Center for Advancing Translational Sciences (NCATS), 2016)
Results filed as inconclusive are left out. The source made the active and inactive calls. The call rests on the fitted dose curve; in most records, active means well fitted inhibition curve with a large enough effect; inconclusive means small, poorly fitted or top-dose-only effect; inactive means no such curve, though single readings can be large or run the other way.

Assay: Confirmation assay for measurement of the activity of small molecule inhibitors on Zika virus induced Caspase-3 activity in human iPSC derived neural progenitor cells (hNPCs)
Conditions: hNPC ZIKV-induced caspase-3/7, Caspase-Glo luminescence, 6 h; series mostly up to 46.1 µM; activity, negative = inhibition: at the top concentration
From the text: National Center for Advancing Translational Sciences [NCATS] Johns Hopkins University School of Medicine Florida State University Assay Overview: Increase in the Caspase-3 activity indicates an activation of apoptosis cell death pathway caused by Zika virus infection in certain types of neuronal cells including human neural progenitor cells (hNPCs), astrocytes, and astrocytoma cell line (SNB-19). This cell-based caspase-3 activity assay measures the increased caspase-3 activity in the human iPSC derived neural progenitor cells (hNPCs) after a 6-hour Zika virus infection with a luminescence readout. A decrease in the luminescence signal in this assay by small molecule treatment indicates an inhibitory effect of that small molecule on the Zika virus induced caspase-3 activity that may correlate with its effect on reduction of Zika virus caused cell death.
Assay Protocol Summary: The medium for hNPCs consists of DMEM/F12, N2 supplement (ThermoFisher, Cat.# 17502048), NEAA (ThermoFisher, Cat. # 11140050), 2 ug/ml heparin, 2 uM cyclopamine, and B27 (ThermoFisher, Cat. # 17504044). A Caspase-Glo 3/7 assay kit (catalog number G8092; Promega, Madison, WI) was used to detect caspase-3 activity induced by Zika virus infection in human cells. The reagent mixture was reconstituted as described in the protocol from the manufacturer. Polystyrene tissue culture treated and PDL coated white plates were obtained from Greiner Bio-One (Monroe, NC). Cells were seeded in 384- or 1536-well assay plates and cultured at 37 C with 5% CO2 for 16 to 20 hours. The typical cell seeding density in the 1536-well plate assay is 350 cells/well in 3 ul medium for hNPCs in tissue culture treated plates. Compounds were added to cells and incubated for one hour before addition of ZIKV solution to cells (2 FFU/cell). After incubation at 37 C with 5% CO2 for 6 hours, the reagent mixture of Caspase-Glo 3/7 assay kit was added to each well, followed by incubation at room temperature for 30 minutes. The luminescence intensity of the assay plates was measured using a ViewLux plate reader (PerkinElmer). Data were normalized by using the cell-containing wells without ZIKV as a negative control (0% induction of caspase 3/7 activity) and wells containing ZIKV infected cells (Caspase-3 activity induced) as a positive control (100% induction of caspase 3 activity). The percentage inhibitions of the increased Caspase-3 activity by small molecule inhibitors were then calculated.

With `CCN1/C(=C/C=C/c2sc3ccccc3[n+]2CC)Sc2ccccc21` as the compound, how does the “activity, negative = inhibition” value read?
Its value is 77.5% [at 23.8 µM] (inactive).

Which Potency does the source give for `Cc1nc(-c2ccc(OCC(C)C)c(C#N)c2)sc1C(=O)O` here?
Its Potency is 3.88 µM (active).

Which “activity, negative = inhibition” value does the source give for `COc1ccc(CC2=NN3C([C@@H](CCc4ccccc4)[C@@H](C)O)=NC(C)C3C(=O)N2)cc1OC` (stereo not given in full) here?
The value was 8.66% (inactive).

For `O=c1oc2cc(O)ccc2s1`, which “activity, negative = inhibition” value is on record?
Its value is 8.59% (inactive).

For `CC(C)OC(=O)CCCC=CC[C@@H]1[C@H](C=C[C@@H](O)COc2cccc(C(F)(F)F)c2)[C@H](O)C[C@@H]1O`, which “activity, negative = inhibition” value is on record?
The value was -13.3% (inactive).

With `O=C(CS)Nc1ccccc1` as the compound, how does the “activity, negative = inhibition” value read?
The value was 28.8% (inactive).

Which “activity, negative = inhibition” value does the source give for `CC(C)(C)OC(=O)CN(Cc1ccc(Cl)cc1)Cc1ccc([N+](=O)[O-])s1` here?
The value was 38.9% [at 88.3 µM] (inactive).

Which “activity, negative = inhibition” value does the source give for `CCN1CCC(n2cc(CNc3cc(Cl)c4ncc(C#N)c(Nc5ccc(F)c(Cl)c5)c4c3)nn2)CC1` here?
The value was 37.8% (inactive).

Which “activity, negative = inhibition” value does the source give for `CCCCCNC(=O)N1CCC(CN(Cc2ccc(Cl)cc2)Cc2ccc([N+](=O)[O-])s2)C1` (stereo not given) here?
The value was 56.3% (inactive).

With `CCCCCCCCCCCC(=O)[O][Sn]([CH2]CCC)([CH2]CCC)[O]C(=O)CCCCCCCCCCC` as the compound, how does the “activity, negative = inhibition” value read?
Its value is 5.93% (inactive).

For `Cc1ccc(O)c(-n2nc3ccccc3n2)c1`, which Potency is on record?
The Potency was 4.35 µM (active).

Which “activity, negative = inhibition” value does the source give for `Cc1nc(N)sc1-c1ccnc(Nc2ccc(N3CCOCC3)cc2)n1` here?
Its value is -17.9% (inactive).

Which Potency does the source give for `O=C(C=CC=Cc1ccc2c(c1)OCO2)N1CCCCC1` here?
Its Potency is 13.8 µM (active).

Which Potency does the source give for `O=c1c2ccccc2nc2n1CCc1c-2[nH]c2ccccc12` here?
Its Potency is 4.35 µM (active).

Which Potency does the source give for `c1ccc2[nH]c(-c3cscn3)nc2c1` here?
The Potency was 9.75 µM (active).

Which “activity, negative = inhibition” value does the source give for `CC(=C(CCOC(=O)C(C)C)SSC(CCOC(=O)C(C)C)=C(C)N(C=O)Cc1cnc(C)nc1N)N(C=O)Cc1cnc(C)nc1N` here?
Its value is -2.44% (inactive).

For `CC(C)c1ccc2oc3nc(N)c(C(=O)O)cc3c(=O)c2c1`, which Potency is on record?
The Potency was 1.73 µM (active).

Which Potency does the source give for `NC(=O)c1cccc2[nH]c(-c3ccc([C@H]4CCCN4)cc3F)nc12` here?
Its Potency is 13.8 µM (active).

With `Cc1[nH]c(C=C2C(=O)Nc3ccccc32)c(C)c1CCC(=O)O` as the compound, how does the “activity, negative = inhibition” value read?
The value was 11.2% (inactive).

With `CC(=O)OC(C)OC(=O)C(C)c1ccc(-c2ccccc2)c(F)c1` (stereo not given) as the compound, how does the “activity, negative = inhibition” value read?
The value was -22.6% (inactive).

Which Potency does the source give for `CC(=O)Oc1ccccc1C(=O)Nc1ncc([N+](=O)[O-])s1` here?
Its Potency is 1 µM (active).

Which “activity, negative = inhibition” value does the source give for `Nc1ncnc2c1ncn2[C@@H]1O[C@@H](CO)[C@H](O)[C@H]1O` here?
The value was 2.2% [at 23.8 µM] (inactive).

With `O=C(c1ccccc1)c1ccc2n1CCC2C(=O)O` (stereo not given) as the compound, how does the Potency read?
The Potency was 13.8 µM (active).

For `O=C1NC(=O)C(=Cc2ccc(-c3ccc(F)cc3)o2)S1`, which Potency is on record?
Its Potency is 9.75 µM (active).

For `COc1cc(NC(C)CCCN)c2ncccc2c1` (stereo not given), which “activity, negative = inhibition” value is on record?
The value was 18.4% (inactive).

With `O=C(Nc1cc2cc[nH]c2cn1)c1ccccc1` as the compound, how does the Potency read?
The Potency was 3.46 µM (active).

Which “activity, negative = inhibition” value does the source give for `C=CCCCCCCCCC(=O)O` here?
The value was -13.2% (inactive).

For `Nc1ccc(O)c(C(=O)O)c1`, which “activity, negative = inhibition” value is on record?
Its value is -3.33% (inactive).

Which “activity, negative = inhibition” value does the source give for `CC[C@]1(O)C[C@H]2CN(CCc3c([nH]c4ccccc34)[C@@](C(=O)OC)(c3cc4c(cc3OC)N(C=O)[C@H]3[C@@](O)(C(=O)OC)[C@H](OC(C)=O)[C@]5(CC)C=CCN6CC[C@]43[C@@H]65)C2)C1` here?
Its value is 46.5% (inactive).

Which Potency does the source give for `CC(C(=O)O)c1ccc(C(=O)c2ccccc2)s1` (stereo not given) here?
The Potency was 6.9 µM (active).

Which Potency does the source give for `CC(C)(C)COc1ccc(-n2cc(C(=O)O)cn2)cc1C#N` here?
The Potency was 22.4 µM (active).

Which Potency does the source give for `O=S(=O)(O)c1ccc2nc(-c3ccccc3)[nH]c2c1` here?
The Potency was 1.23 µM (active).

For `C[C@@H](O[C@H]1OCCN(Cc2n[nH]c(=O)[nH]2)[C@@H]1c1ccc(F)cc1)c1cc(C(F)(F)F)cc(C(F)(F)F)c1`, which “activity, negative = inhibition” value is on record?
Its value is 31.4% (inactive).

With `O=c1c(-c2ccc(O)cc2)coc2cc(O)ccc12` as the compound, how does the Potency read?
Its Potency is 13.8 µM (active).

For `N#CC1(c2ccc(NC(=O)c3cccnc3NCc3ccncc3)cc2)CCCC1`, which “activity, negative = inhibition” value is on record?
Its value is -30.6% (inactive).

Which “activity, negative = inhibition” value does the source give for `Cc1c(C(=O)O)c(O)cc2c1C(=O)c1c(O)c([C@@H]3O[C@H](CO)[C@@H](O)[C@H](O)[C@H]3O)c(O)c(O)c1C2=O` here?
The value was 64.3% (inactive).

For `CN(C)c1ccc(/C=C2\C(=O)Nc3ccccc32)cc1`, which Potency is on record?
Its Potency is 7.74 µM (active).

Which Potency does the source give for `Nc1ccc2c(c1)CN1C(=O)c3ccccc3C1=N2` here?
The Potency was 1.9 µM (active).

Which Potency does the source give for `CCC(C(=O)O)c1ccc(N2Cc3ccccc3C2=O)cc1` (stereo not given) here?
Its Potency is 5.48 µM (active).

With `C[C@@H](N)c1ccc(C(=O)Nc2ccnc3[nH]ccc23)cc1` as the compound, how does the “activity, negative = inhibition” value read?
The value was 2.76% (inactive).
